# In PubChem BioAssay (NCI):
# This is part of a sample that, as a whole, favours compounds with a hit. Of some 83,000 tested, about 20% had one in any assay.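 96-well plates, one dose, 48 hours. Percent growth reported; active if below 10.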 Calls of active or inactive are those of the source.
# Legend:
# Test in all cases: NCI-60 one-dose screen, 48 h (100 = growth as untreated, 0 = no growth, -100 = all killed)
# NCI-H226 lung = conditions: 10 µM
# NCI-H322M lung = conditions: 10 µM
# HOP-62 NSCLC = conditions: 10 µM
# NCI-H460 lung = conditions: 10 µM
# NCI-H522 lung = conditions: 10 µM
# A549/ATCC NSCLC = conditions: 10 µM
# COLO 205 colon = conditions: 10 µM
# DU-145 prostate = conditions: 10 µM
# SF-268 CNS = conditions: 10 µM
# SF-295 CNS = conditions: 10 µM
# SF-539 CNS = conditions: 10 µM
# UACC-257 melanoma = conditions: 10 µM
# HT29 colon = conditions: 10 µM
# SNB-75 CNS = conditions: 10 µM
# U251 CNS = conditions: 10 µM
# PC-3 prostate = conditions: 10 µM
# SK-MEL-5 melanoma = conditions: 10 µM
# UACC-62 melanoma = conditions: 10 µM
# SK-MEL-2 melanoma = conditions: 10 µM
# HL-60(TB) leukemia = conditions: 10 µM unless noted
SMILES,growth (NCI-H226 lung),growth (NCI-H322M lung),growth (HOP-62 NSCLC),growth (NCI-H460 lung),growth (NCI-H522 lung),growth (A549/ATCC NSCLC),growth (COLO 205 colon),growth (DU-145 prostate),growth (SF-268 CNS),growth (SF-295 CNS),growth (SF-539 CNS),growth (UACC-257 melanoma),growth (HT29 colon),growth (SNB-75 CNS),growth (U251 CNS),growth (PC-3 prostate),growth (SK-MEL-5 melanoma),growth (UACC-62 melanoma),growth (SK-MEL-2 melanoma),growth (HL-60(TB) leukemia)
O=C(/C=C/c1ccco1)c1nc2ccccc2n1Cc1ccc(Br)cc1,48.2% (inactive),62.2% (inactive),57% (inactive),32.4% (inactive),4.59% (active),47.3% (inactive),69.7% (inactive),28.1% (inactive),45.4% (inactive),53.5% (inactive),26.7% (inactive),36.9% (inactive),29.3% (inactive),33.6% (inactive),18.2% (inactive),34.2% (inactive),57.5% (inactive),28.7% (inactive),46.2% (inactive),16% (inactive)
O=C(/C=C/c1ccc(Br)cc1)c1nc2ccccc2n1Cc1ccc(Br)cc1,-70.1% (active),39% (inactive),-22.1% (active),-14.4% (active),-39.8% (active),30% (inactive),-39.8% (active),17.9% (inactive),29.9% (inactive),-34.9% (active),-60.2% (active),-4.85% (active),-27.6% (active),45% (inactive),-86.3% (active),18.7% (inactive),1.54% (active),-66.5% (active),2.53% (active),-13.2% (active)
O=C([Se]C1C=CCCC1)c1ccc(C(=O)[Se]C2C=CCCC2)s1 (centres undefined),-42.9% (active),-28.5% (active),-50.6% (active),4.46% (active),-92.8% (active),-7.22% (active),-95.7% (active),-3.45% (active),0.795% (active),-44.2% (active),-100% (active),-74.7% (active),-25.6% (active),-77.6% (active),-88% (active),-16.5% (active),-88.8% (active),-89.2% (active),-37.7% (active),1.11% (active)
COC(=O)C[C@](O)(CCC(C)C)C(=O)O[C@H]1C(OC)=C[C@@]23CCCN2CCc2cc4c(cc2[C@@H]13)OCO4,-20.4% (active),-9.27% (active),4.64% (active),-26.2% (active),-70% (active),-20.5% (active),-55.4% (active),-24.1% (active),-21.7% (active),-23.6% (active),-51.4% (active),-30.9% (active),-47.5% (active),-48.8% (active),-25.2% (active),-23.5% (active),-70.4% (active),-25.2% (active),-46.4% (active),-38.5% (active)
O=C(/C=C/c1ccc(Cl)cc1)c1nc2ccccc2n1Cc1ccc(Br)cc1,57.4% (inactive),78.8% (inactive),65.5% (inactive),58.1% (inactive),76% (inactive),73.4% (inactive),93.6% (inactive),66.1% (inactive),75.3% (inactive),73.3% (inactive),43.8% (inactive),71% (inactive),38.1% (inactive),79.2% (inactive),34.4% (inactive),36.6% (inactive),85% (inactive),48.6% (inactive),83.3% (inactive),35.8% (inactive)
Cc1c2oc3c(C)ccc(C(=O)N[C@@H]4C(=O)N[C@H](C(C)C)C(=O)N5CCC[C@H]5C(=O)N(C)CC(=O)N(C)[C@@H](C(C)C)C(=O)OC4C)c3nc-2c(C(=O)N[C@@H]2C(=O)N[C@H](C(C)C)C(=O)N3CC(=O)C[C@H]3C(=O)N(C)CC(=O)N(C)[C@@H](C(C)C)C(=O)OC2C)c(N)c1=O (some centres undefined),-4.29% (active),4.93% (active),-21% (active),5.56% (active),-38.6% (active),8.06% (active),-71% (active),12.8% (inactive),-9.63% (active),1.34% (active),-28.4% (active),-28% (active),1.14% (active),-70.6% (active),1.58% (active),1.32% (active),-48.6% (active),-57.5% (active),-68.5% (active),–
O=C(/C=C/c1ccc(Cl)cc1)c1nc2ccccc2n1Cc1ccc(F)cc1,36.6% (inactive),53.5% (inactive),17.7% (inactive),26.8% (inactive),34.9% (inactive),44.7% (inactive),71.9% (inactive),37.6% (inactive),39.9% (inactive),50.7% (inactive),-41.7% (active),51.4% (inactive),5.22% (active),60.9% (inactive),-62.8% (active),19.5% (inactive),69% (inactive),23.5% (inactive),68.3% (inactive),-2.58% (active)
